According to PubChem BioAssay (Tox21):
Records with an inconclusive call do not appear. Activity calls are given as the source filed them. Unless noted, the call rests on the fitted dose curve; in most records, active means well fitted curve in the direction sought with a large enough effect in the repeat runs; inconclusive means weak or mixed curves; inactive means no such curve, though single readings can be large; an effect the other way counts as inactive or inconclusive.

Experiments:
[1] = qHTS assay for small molecules that induce genotoxicity in human embryonic kidney cells expressing luciferase-tagged ATAD5 (AID 651632); further: nearly all actives have a fitted effect of over 15% in size; further: potency means the concentration at half of the fitted maximal effect
Procedure, shortened: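 DMSO vehicle served as the control. HEK293T reporter cells, 16 hr at 37C, then 30 min Amplite at room temperature; ATAD5 induction is measured as luciferase activity.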

[2] = qHTS assay for small molecule agonists of the p53 signaling pathway - cell viability (AID 651633; calls by dose curve; further: nearly all actives have a fitted effect of over 30% in size; further: potency means the concentration at half of the fitted maximal effect)
Procedure, shortened: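 p53RE-bla cells were treated with compound for 16 hours at 37 C. Cytotoxicity was then measured as CellTiter-Glo luminescence after 30 min at room temperature.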

[3] = qHTS assay for small molecules that induce genotoxicity in human embryonic kidney cells expressing luciferase-tagged ATAD5 - cell viability (AID 651634; calls by dose curve; further: nearly all actives have a fitted effect of over 25% in size)
Procedure, shortened: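 Here HEK293T cells with the ATAD5 luciferase reporter are incubated with test compounds for 15.5 hr, and cytotoxicity is then gauged by measuring protease activity in live cells using fluorescence.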

[4] = qHTS assay for small molecule disruptors of the mitochondrial membrane potential - cell viability (AID 720634; calls by dose curve; further: nearly all actives have a fitted effect of over 20% in size; further: potency means the concentration at half of the fitted maximal effect)
Procedure, shortened: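 Viability of HepG2 cells is scored from ATP content by luminescence; cells are exposed to compound for 1 hr at 37 C and 5% CO2, then dosed with m-MPI dye before the CellTiter-Glo reagent.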

[5] = qHTS assay for small molecule disruptors of the mitochondrial membrane potential (AID 720635); further: potency means the concentration at half of the fitted maximal effect
Procedure, shortened: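 HepG2 cells exposed to compound 1 hr at 37C, then Mito-MPS dye 30 min. Ratio read of aggregate (540/590 nm) versus monomer (490/535 nm) fluorescence.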

[6] = qHTS assay to test for compound auto fluorescence at 590 nm (red) in HepG2 cells (AID 720674)
Procedure, shortened: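 HepG2 cells, 2,000 per well in MEM with 10% FBS, attached overnight at 37 C, then got 23 nL compound or DMSO. After 1 hr at 37 C, 5% CO2, red fluorescence was read at 540/590 nm against Rose Bengal sodium as reference.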

[7] = qHTS assay to test for compound auto fluorescence at 535 nm (green) in HepG2 cells (AID 720675)
[8] = qHTS assay to test for compound auto fluorescence at 460 nm (blue) in HEK293 cells (AID 720678)
Procedure, shortened: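 Cells were seeded and left to adhere for 4-5 hr at 37C. Compounds were then pin-transferred. After an overnight incubation at 37C under 5% CO2, intrinsic fluorescence at 405/460 nm was measured and referenced to triamterene.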

[9] = qHTS assay to test for compound auto fluorescence at 590 nm (red) in HEK293 cells (AID 720679)
Procedure, shortened: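 Each well held 2,000 HEK293 cells in medium containing 10% dialyzed FBS. Following 4-5 hr attachment at 37C, 23 nL test compound or DMSO was added; plates sat overnight, and red fluorescence (540/590nm) was recorded.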
On the % scale 0 is the no-effect control and ±100 the full control effect.

O=C(O)[C@@H]1CSCN1
inactive: Potency [1] | Potency [2] | Potency [3] | Potency [4] | Potency [5] | outcome [6] | outcome [7] | outcome [8] | outcome [9]

O=[N+]([O-])c1nccn1CO[C@@H](CO)[C@H](O)CO
inactive: Potency [1] | Potency [2] | Potency [3] | Potency [4] | Potency [5] | outcome [6] | outcome [7] | outcome [9]

COc1ccc2nc(NC(=O)Nc3ccccc3)sc2c1
inactive: Potency [2] | Potency [3] | outcome [6] | outcome [7] | outcome [8] | outcome [9]
active: Potency [1] 0.75 µM | Potency [4] 6.68 µM | Potency [5] 1.19 µM

CCC/C=C/CO
inactive: Potency [1] | Potency [2] | Potency [3] | Potency [4] | outcome [6] | outcome [7] | outcome [8] | outcome [9]

NS(=O)(=O)c1cc(-c2nn[nH]n2)c(NCc2cccs2)cc1Cl
inactive: Potency [1] | Potency [2] | Potency [3] | Potency [4] | outcome [6] | outcome [7] | outcome [9]

c1ccc(CN(CC2=NCCN2)c2ccccc2)cc1
inactive: Potency [1] | Potency [2] | Potency [3] | Potency [4] | Potency [5] | outcome [6] | outcome [7] | outcome [9]

CCNCCO
inactive: Potency [1] | Potency [2] | Potency [3] | Potency [4] | Potency [5] | outcome [7] | outcome [9]

CCCCN1C[C@H](O)[C@@H](O)[C@H](O)[C@H]1CO
inactive: Potency [1] | Potency [2] | Potency [3] | Potency [4] | outcome [6] | outcome [7] | outcome [8] | outcome [9]

Nc1ccc(Oc2ccc(N)c(N)c2)cc1
inactive: Potency [2] | Potency [3] | Potency [4] | outcome [6] | outcome [7] | outcome [8] | outcome [9]
active: Potency [1] 30.6 µM | Potency [5] 17.2 µM

Cc1nc(-c2ccccn2)ncc1C(=O)Nn1cc(C)c2cc(F)ccc21
inactive: Potency [1] | Potency [2] | Potency [3] | Potency [4] | Potency [5] | outcome [6] | outcome [7] | outcome [8] | outcome [9]

CCCCNc1ccc(C(=O)OCCN(CC)CC)cc1
inactive: Potency [1] | Potency [2] | Potency [3] | Potency [4] | Potency [5] | outcome [6] | outcome [7] | outcome [8] | outcome [9]

CNCCC(Oc1ccccc1OC)c1ccccc1 (stereo unspecified)
inactive: Potency [1] | Potency [2] | Potency [3] | Potency [4] | Potency [5] | outcome [7] | outcome [8] | outcome [9]

CC(C)(C)C1CCCCC1=O (stereo unspecified)
inactive: Potency [1] | Potency [3] | Potency [4] | outcome [6] | outcome [7] | outcome [9]

O=C1CCCCC1C1CCCCC1 (stereo unspecified)
inactive: Potency [1] | Potency [2] | Potency [4] | outcome [6] | outcome [7] | outcome [8] | outcome [9]

Clc1cccc(-c2cc(Cl)cc(Cl)c2)c1
inactive: Potency [1] | Potency [4] | outcome [7] | outcome [8] | outcome [9]

CCN(CC)CCOc1ccc(Cc2ccccc2)cc1
inactive: Potency [1] | Potency [3] | Potency [4] | outcome [7] | outcome [8] | outcome [9]

CCCCCCOc1ccc(N)cc1
inactive: Potency [2] | Potency [3] | Potency [4] | outcome [6] | outcome [7] | outcome [8] | outcome [9]

C=O
inactive: Potency [2] | Potency [3] | Potency [4] | outcome [6] | outcome [7] | outcome [8] | outcome [9]

CCOC(=O)COc1ccc2c(c1)CC(NCC(O)c1cccc(Cl)c1)CC2 (stereo unspecified)
inactive: Potency [1] | Potency [4] | outcome [6] | outcome [7] | outcome [8] | outcome [9]

O=C(O)CN(CCN(CC(=O)O)CC(=O)O)CCN(CC(=O)O)CC(=O)O
active: Potency [1] 26.6 µM
inactive: Potency [2] | Potency [4] | Potency [5] | outcome [6] | outcome [7] | outcome [8] | outcome [9]

CC1=NN(c2cc(Cl)c(S(=O)(=O)O)cc2Cl)C(=O)C1N=Nc1ccc(S(=O)(=O)O)cc1 (stereo unspecified)
inactive: Potency [1] | Potency [2] | Potency [4] | Potency [5] | outcome [6] | outcome [7] | outcome [9]

Cc1c[nH]c(=S)[nH]c1=O
inactive: Potency [1] | Potency [3] | Potency [4] | outcome [6] | outcome [7] | outcome [9]

CC(C)O
inactive: Potency [1] | Potency [3] | Potency [4] | Potency [5] | outcome [6] | outcome [7] | outcome [8] | outcome [9]

CCCCC(=O)O[C@]1(C(=O)CO)[C@H](C)C[C@H]2[C@@H]3CCC4=CC(=O)C=C[C@]4(C)[C@@]3(F)[C@@H](O)C[C@@]21C
active: Potency [5] 10.6 µM
inactive: Potency [1] | outcome [6] | outcome [7] | outcome [8] | outcome [9]

O=C(O)[C@@H](O)[C@H](O)[C@H](O)[C@@H](O)C(=O)O
inactive: Potency [1] | Potency [2] | Potency [4] | Potency [5] | outcome [6] | outcome [7] | outcome [8] | outcome [9]

CCCCCCCCc1ccc(S(=O)(=O)O)cc1
inactive: Potency [1] | Potency [3] | Potency [4] | outcome [6] | outcome [7] | outcome [8] | outcome [9]

CC(=O)Oc1cc(C(C)C)c(OCCN(C)C)cc1C
inactive: Potency [1] | Potency [2] | Potency [3] | fluorescence, relative to Rose Bengal [6] 0.0269% [at 18.6 µM] | fluorescence, % of fluorescein control [7] 0.0486% [at 18.6 µM] | fluorescence, % of triamterene [8] -0.184% [at 18.6 µM] | fluorescence, % of fluorescent control [9] -0.192% [at 18.6 µM]

CCN(CC)CC1CCCCN1CC(=O)N1c2ccccc2C(=O)Nc2cccnc21 (stereo unspecified)
inactive: Potency [1] | Potency [3] | Potency [4] | Potency [5] | outcome [6] | outcome [7] | outcome [8] | outcome [9]

NC1=NCC2c3ccccc3Cc3ccccc3N12 (stereo unspecified)
inactive: Potency [2] | Potency [4] | Potency [5] | outcome [6] | outcome [7] | outcome [8] | outcome [9]

CC(C)=CCCC(C)CCOC=O (stereo unspecified)
inactive: Potency [1] | Potency [2] | outcome [6] | outcome [7] | outcome [8] | outcome [9]

CCOc1ccc(OCC)c(Cl)c1
inactive: Potency [1] | Potency [2] | Potency [4] | outcome [7] | outcome [8] | outcome [9]

Cc1c(N)cccc1N
active: Potency [5] 17.6 µM
inactive: Potency [2] | Potency [3] | Potency [4] | outcome [6] | outcome [7] | outcome [8] | outcome [9]

Cc1nnc(SCC2=C(C(=O)O)N3C(=O)[C@@H](NC(=O)Cn4cnnn4)[C@H]3SC2)s1
inactive: Potency [1] | Potency [2] | Potency [4] | Potency [5] | outcome [7] | outcome [9]

COc1ccc(Nc2ccc(OC)cc2)cc1
inactive: Potency [2] | Potency [4] | outcome [6] | outcome [7] | outcome [8] | outcome [9]

Oc1ccccc1F
inactive: Potency [1] | Potency [4] | Potency [5] | outcome [7] | outcome [8] | outcome [9]

CC1=C(CC(=O)O)c2cc(F)ccc2/C1=C\c1ccc(S(C)(=O)=O)cc1
inactive: Potency [1] | Potency [3] | Potency [4] | outcome [6] | outcome [7] | outcome [8] | outcome [9]

O=C1Nc2ccc([N+](=O)[O-])cc2C1=O
inactive: Potency [1] | Potency [2] | outcome [6] | outcome [7] | outcome [8] | outcome [9]
active: Potency [5] 68.5 µM

O=C1CCCCCCCCCCC(=O)OCCO1
active: Potency [2] 54.5 µM | Potency [5] 27.3 µM
inactive: Potency [1] | Potency [3] | outcome [7] | outcome [8] | outcome [9]

O=c1[nH]c(=O)n([C@H]2C[C@H](O)[C@@H](CO)O2)cc1C(F)(F)F
inactive: Potency [1] | Potency [3] | Potency [4] | outcome [6] | outcome [7] | outcome [8] | outcome [9]

Cc1cc2c(s1)Nc1ccccc1N=C2N1CCN(C)CC1
inactive: Potency [1] | Potency [2] | Potency [4] | Potency [5] | outcome [7] | outcome [8] | outcome [9]

CC(=O)N(CC(O)CN(C(C)=O)c1c(I)c(C(=O)NCC(O)CO)c(I)c(C(=O)NCC(O)CO)c1I)c1c(I)c(C(=O)NCC(O)CO)c(I)c(C(=O)NCC(O)CO)c1I (stereo unspecified)
inactive: Potency [1] | Potency [2] | Potency [4] | Potency [5] | fluorescence, relative to Rose Bengal [6] 0.142% [at 18.6 µM] | fluorescence, % of fluorescein control [7] 0.0792% [at 18.6 µM] | fluorescence, % of triamterene [8] 0.0832% [at 18.6 µM] | fluorescence, % of fluorescent control [9] -0.003% [at 18.6 µM]

CC1(C)C(=O)N(Cl)C(=O)N1Br
inactive: Potency [1] | Potency [2] | Potency [4] | outcome [6] | outcome [7] | outcome [8] | outcome [9]

CN1CCC[C@@H]1Cc1c[nH]c2ccc(CCS(=O)(=O)c3ccccc3)cc12
inactive: Potency [1] | Potency [2] | Potency [4] | Potency [5] | outcome [6] | outcome [7] | outcome [8] | outcome [9]

O=C(CC(=O)C(F)(F)F)c1ccccc1
inactive: Potency [1] | Potency [2] | outcome [6] | outcome [7] | outcome [8] | outcome [9]
active: Potency [5] 15.6 µM

CN1[C@@H]2CC[C@H]1CC(OC(=O)c1c[nH]c3ccccc13)C2 (stereo partly specified)
inactive: Potency [1] | Potency [2] | Potency [4] | Potency [5] | outcome [6] | outcome [7] | outcome [8] | outcome [9]

O=C(Cl)c1cccc([N+](=O)[O-])c1
inactive: Potency [2] | Potency [4] | Potency [5] | outcome [6] | outcome [7] | outcome [9]

CN(CCCN1c2ccccc2CCc2ccccc21)CC(=O)c1ccc(Cl)cc1
inactive: Potency [2] | Potency [3] | Potency [4] | outcome [6] | outcome [7] | outcome [8] | outcome [9]

CCC(=O)c1ccc2c(c1)N(CCCN(C)C)c1ccccc1S2
inactive: Potency [1] | Potency [2] | Potency [4] | outcome [6] | outcome [7] | outcome [8] | outcome [9]
